About 79,000 compounds went through this panel and 15% of them were active in at least one assay; those are over-represented in the sample as a whole. No stated cut-off is given here; in the data, active means growth inhibition above about 70%; inactive means the rest.
Legend:
[1] = NCI Yeast Anticancer Drug Screen. Data for the rad50 strain (AID 155);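 further: 0% = growth of vehicle-only cultures of the same strain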; conditions: S. cerevisiae rad50 strain growth inhibition; at 50.0 µM; hits give high values
Summary of the method: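 Growth of the mutant yeast was measured after compound exposure and referenced to vehicle-treated cultures.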

[2] = NCI Yeast Anticancer Drug Screen. Data for the mec2-1 strain (AID 157); conditions: S. cerevisiae mec2-1 strain, at 50.0 µM, hits give high values
Summary of the method: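 Cells of the genetically defined mec2-1 yeast strain are incubated with test compound. Inhibition of growth is calculated against vehicle-treated controls.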

[3] = NCI Yeast Anticancer Drug Screen. Data for the mlh1 rad18 strain (AID 175); conditions: S. cerevisiae mlh1 rad18 strain growth inhibition; at 50.0 µM; hits give high values
Summary of the method: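 Compound-treated yeast growth, normalised to vehicle controls. Strain bears defined DNA repair mutations.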

Measured: growth inhibition

Nc1ccccc1CCc1ccccc1N
inactive: [1] 18.2% | [2] -10.1% | [3] 12.4%

S=c1[nH]nc(NC2CCCCC2)s1
inactive: [1] -4.4% | [2] -12% | [3] -7.1%

COc1ccc(C(C#N)N2CCCC2)cc1 (stereo not drawn)
inactive: [1] -21.9% | [2] -37.9% | [3] -9.75%

Cc1ccc(CNc2ccc(F)cc2)cc1
inactive: [1] 29.9% | [2] 28.9% | [3] 19.8%

O=S(=O)(O)c1cccc2cccc(Cl)c12
inactive: [1] 9.7% | [2] -7.4% | [3] 10.9%

C[N+]12CCC34c5ccccc5NC3C3C(CC(=O)[O-])OCC=C(C1)C3CC42 (stereo not drawn)
inactive: [1] -7.55% | [2] -45% | [3] -31%

O=C1Nc2ccccc2/C1=N/N=C/c1cc(Cl)cc(Cl)c1O
inactive: [1] 32.7% | [2] 9.4% | [3] 20.1%

CN(Cc1ccccc1)Cc1ccccc1
inactive: [1] 8.4% | [2] -3.9% | [3] 14.7%

CCO/C=C1\SC(=S)N(c2ccc(C(=O)O)cc2)C1=O
inactive: [1] -6.05% | [2] -16.3% | [3] 13.2%

OCNC(=S)c1c(Cl)cccc1Cl
inactive: [1] -4.25% | [2] -18.1% | [3] -6.6%

O=[N+]([O-])c1ccc2nc3c4ccccc4c4ccccc4c3nc2c1
inactive: [1] 53.1% | [2] -1.1% | [3] 3.65%

O=C(O)CSCc1nc2ccccc2[nH]1
inactive: [1] -10.8% | [2] -15.7% | [3] 41.8%

Cc1ccc(S(=O)(=O)N2CCC(O)(c3ccccc3)CC2)cc1
inactive: [1] -3.05% | [2] -36.3% | [3] -2.7%

Oc1ccccc1C=Nc1ccccc1C(F)(F)F
inactive: [1] -7.3% | [2] -19.9% | [3] 25.2%

C=CCNC(=S)N/N=C\c1cc(OC)c(OC)c(OC)c1
inactive: [1] -18.8% | [2] -44.5% | [3] -34.6%

O=S(=O)(O)c1ccc(-c2ccccc2)cc1
inactive: [1] -0.4% | [2] -16.1% | [3] -5.4%

O=c1oc(-c2ccccc2)nc2cc(Cl)ccc12
inactive: [1] -0.3% | [2] 0.25% | [3] 1.35%

CCCCCCCCCCCC(=O)CCCCC
inactive: [1] -29.5% | [2] -17.1% | [3] -29.4%

Oc1ccccc1C=NCC1CCC(CN=Cc2ccccc2O)CC1 (stereo not drawn)
inactive: [1] 8.85% | [2] 13.1% | [3] 21%

Clc1ccc(C=NCCN=Cc2ccc(Cl)c(Cl)c2)cc1Cl
inactive: [1] -14.5% | [2] -20.3% | [3] -9.3%

O=C1NC(c2ccc3ccccc3c2)Nc2ccccc21 (stereo not drawn)
inactive: [1] -2.85% | [2] -9.2% | [3] 19.1%

Nc1ccc2[nH]c(-c3ccccc3)cc(=O)c2c1
inactive: [1] -38% | [2] -33.8% | [3] -15.9%

Cc1ccc(-c2noc(CC(=O)c3ccc([N+](=O)[O-])cc3)n2)cc1
inactive: [1] 14.4% | [2] 5.85% | [3] 38.8%

CC(=O)CC1CCCC(CC(C)=O)N1C (stereo not drawn)
inactive: [1] -9.3% | [2] -19.2% | [3] 0.2%

c1cc[n+](CCNCC[n+]2ccccc2)cc1
inactive: [1] 8.55% | [2] -7.75% | [3] 36.6%

CN(C)c1ccc(P(c2ccc(N(C)C)cc2)c2ccc(N(C)C)cc2)cc1
inactive: [1] -17.2% | [2] -15.3% | [3] -25.2%

O=C(NNCN1C(=O)c2ccccc2C1=O)c1ccccc1
inactive: [1] -13.8% | [2] -15.7% | [3] -4.7%

N/C(Cc1ccc(N)cc1)=N\O
inactive: [1] -17.4% | [2] -13.6% | [3] -13.8%

O=C1c2ccccc2C(=O)N1/N=C/c1cc(Br)ccc1O
inactive: [1] 22.2% | [2] -4.35% | [3] 10.4%

O=C(OCC1OC(Oc2ccccc2CO)C(O)C(O)C1O)c1ccccc1 (stereo not drawn)
inactive: [1] -2.1% | [2] 1.45% | [3] 0.45%

COc1ccc(C(CCl)(CCl)c2ccc(OC)c(N)c2)cc1N
inactive: [1] 12.3% | [2] 14% | [3] 28.6%

— PubChem BioAssay (NCI)
